# AmpC detergent – qHTS Inhibitors of AmpC Beta-Lactamase (assay with detergent); P00811; AmpC hydrolysis of nitrocefin, absorbance 480 nm, 0.01% Triton; Potency, µM (top dose mostly 114 µM), for inactives: at the highest dose activity change, negative = inhibition, actives largely listed as inhibitors; actives 0.041% (n = 370,000);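 also: potency is read from the fitted curve at half-maximal effect; 0% = no-compound wells and -100% = no-enzyme wells; nearly all actives have a fitted effect of over 25% in size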
# Target sequence (P00811 whole entry, looked up): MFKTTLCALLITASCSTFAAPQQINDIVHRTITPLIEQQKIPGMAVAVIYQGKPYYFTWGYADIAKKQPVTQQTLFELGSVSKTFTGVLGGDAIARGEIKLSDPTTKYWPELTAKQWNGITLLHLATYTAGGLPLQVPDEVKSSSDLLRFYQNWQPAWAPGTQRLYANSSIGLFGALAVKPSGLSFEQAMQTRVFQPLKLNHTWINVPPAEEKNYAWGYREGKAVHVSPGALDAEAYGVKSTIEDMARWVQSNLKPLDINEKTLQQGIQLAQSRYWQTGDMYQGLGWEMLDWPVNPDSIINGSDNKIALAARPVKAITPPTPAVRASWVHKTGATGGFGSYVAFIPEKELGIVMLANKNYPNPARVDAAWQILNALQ
#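 AmpC (5.3 nM in the dispensed reagent) in 20 mM phosphate pH 7.0 with 0.01% (detergent screen) or 0.0001% Triton X-100 was preincubated with compounds for 15 min at room temperature. Nitrocefin was then added from an 800 uM solution, and hydrolysis was followed at 480 nm.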
# NS1 function inh – qHTS Assay for Inhibitors of Influenza NS1 Protein Function; Potency, µM (titrated, usually from 46.1 µM), inactives show top-dose activity, positive = more growth; actives 0.4% (n = 270,000); calls by dose curve; also: potency is read from the fitted curve at half-maximal effect; actives are rising curves; nearly all actives have a fitted effect of over 50% in size
#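 Recovery from NS1-induced slow growth read by OD600 in budding yeast switched to galactose assay medium (pH 6.0, -URA) at 1:100 dilution. Compound 23 nl per well; the matching strain lacking NS1 serves as control.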
# CHX counter – Cycloheximide Counterscreen for Small Molecule Inhibitors of Shiga Toxin; cell reporter, cycloheximide protein synthesis inhibition counterscreen; max response, %; actives 12% (n = 300,000); in the data active = max response mostly above about 13%, no sharp cut-off; inactive = mostly below about 14%; also: read at 38.3 µM for the half of the compounds with a filed dose; 0% is about no effect
# Shiga toxin inh – A qHTS for Small Molecule Inhibitors of Shiga Toxin; actives 9.2% (n = 290,000); inhibition, % at 38.7 µM; AID 2315, 2010; Vero cells, Shiga toxin protein synthesis inhibition reporter; in the data active = inhibition mostly above about 28%, no sharp cut-off; inactive = mostly below about 43%; also: 0% is about no effect
# AmpC no deterg – qHTS Inhibitors of AmpC Beta-Lactamase (assay without detergent) | P00811 | Potency, µM (top dose mostly 57.1 µM), inactives show at the highest dose activity change, negative = inhibition, usual class: inhibitors | AmpC nitrocefin hydrolysis, absorbance 480 nm, 0.0001% Triton | actives 0.52% (n = 330,000) | AID 485341, 2010;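 also: potency is read from the fitted curve at half-maximal effect; plate controls were no compound for no effect and no enzyme for full effect; nearly all actives have a fitted effect of over 20% in size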
#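 AmpC (5.3 nM in the dispensed reagent) in 20 mM phosphate pH 7.0 with 0.01% (detergent screen) or 0.0001% Triton X-100 was preincubated with compounds for 15 min at room temperature. Nitrocefin was then added from an 800 uM solution, and hydrolysis was followed at 480 nm.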
# Active calls of the source: *; ? = inconclusive; nt = no result shown; [ ] = dose if it differs, or a comment. The sample as a whole holds a higher share of hits than the screen did. Unless noted, calls follow the shape of the dose curve; as a rule, active = well fitted curve in the direction sought with a large enough effect; inconclusive = small, poorly fitted or top-dose-only effect, or another doubt; inactive = no such curve, though single readings can be large; an effect the other way counts as inactive or inconclusive.
SMILES,AmpC detergent,NS1 function inh,CHX counter,Shiga toxin inh,AmpC no deterg
Cc1ccc(CSCCNC(=O)/C=C/c2ccccc2Cl)cc1,-3%,5%,32*,6,-20%
Cc1nc2ccc(NC(=O)c3ccco3)cc2nc1C,6%,-5%,17*,59*,-20%
Cc1csc(SCc2nnc(-c3ccccc3Br)o2)n1,1%,-19%,48*,78*,-19%
O=C(NCc1ccco1)/C(=C/c1ccc(C(F)(F)F)cc1)c1nc2ccccc2[nH]1,-4%,?,59*,12*,18µM*
O=C(CCCn1c(=S)[nH]c2ccc(Br)cc2c1=O)NCC1CCCO1 (stereo not drawn),-1%,1.8µM*,0,5,-11%
C=CCC[C@H](Cc1ccc(F)cc1)C(=O)OC[C@@H](Cc1c[nH]c2ccccc12)NC(=O)[C@@H](CC=C)CC(=O)NCCO,nt,nt,nt,nt,213%
N#Cc1c(SCc2ccccc2)sc(C(=O)c2ccccc2)c1N,0%,6%,-2,-8,-25%
COc1ccc(NC(=O)c2oc3ccccc3c2NC(=O)C23CC4CC(CC(C4)C2)C3)cc1,-6%,nt,nt,nt,nt
CC1=NN(C(N)=S)C(=O)C1N=Nc1ccccc1 (stereo not drawn),4%,nt,5,24,-13%
COc1ccc(NC(=O)CN2C(=O)COc3ccc(S(=O)(=O)Nc4ccccc4)cc32)cc1,13%,nt,nt,nt,nt
CC(C)c1cc(C(=O)Nc2cc(Br)ccc2O)no1,-3%,-54%,36*,120*,-27%
Cc1cc(NC(=O)c2ccccc2F)on1,-1%,14%,42*,67*,-3%
CCOc1ccc(OCCCC(=O)Nc2cc(Cl)ccc2-n2cncn2)cc1,-15%,nt,nt,nt,15%
CCOC(=O)c1cccc(NC(=O)C(C)n2c(C)c3cnn(-c4ccccc4)c(=O)c3c2C)c1 (stereo not drawn),-11%,nt,nt,nt,nt
COC(=O)c1cnc(SCC(=O)c2ccccc2)n1C,0%,1%,43*,100*,-14%
CC(=O)C1=C(NC(=O)c2ccc(F)cc2)CC2C1C2(C)C (stereo not drawn),4%,-5%,18,29,-7%
C=Cn1cc[n+](CC(=O)C(C)(C)C)c1,-5%,9%,-5,-10,-41%
Oc1oc(-c2ccccc2)nc1C=NCc1ccccc1,?,-100%,61*,119*,-23%
COCCN(C(=O)Cc1cccs1)c1nnc(-c2cccnc2)s1,-9%,-9%,2,1,-15%
COc1ccc2[nH]cc(C(=O)NCCc3ccccc3)c(=O)c2c1,?,29%,20,28*,-10%
O=C(Nc1ncccc1Cl)C1COc2ccccc2O1 (stereo not drawn),2%,17%,53*,161*,-6%
COC(=O)c1cc(-c2c(C)nn(-c3ccccc3)c2C)n[nH]1,2%,-52%,26*,58*,-30%
O=[N+]([O-])c1ccc(COn2nnc3ccccc32)cc1,?,nt,14*,45,-32%
O=C(NCC(c1ccco1)N1CCN(c2ccccc2)CC1)OCc1ccccc1 (stereo not drawn),-2%,-20%,11,18,8%
COc1ccc(C(=O)Nc2nc3ccc(OC)cc3s2)cc1,-4%,10%,39*,68*,-49%
SMILES,AmpC detergent,NS1 function inh,CHX counter,Shiga toxin inh,AmpC no deterg
COCCCNC(=S)N/N=C/c1ccccc1O,0%,1%,44*,52*,-32%
Cc1ccc2c(CNCc3ccco3)cc(=O)oc2c1,4%,8%,38*,55*,-33%
COc1cccc(C(=O)NN2CC(O)=C(c3nc4ccccc4s3)C2=N)c1,?,7%,-2,-13,-11%[2.29 µM]
CCS(=O)(=O)N1Cc2ccccc2CC1C(=O)Nc1cccc(OC)c1 (stereo not drawn),5%,5%,24*,124*,-7%
O=C(CN1CCCCC1)Nc1cccc(Br)c1,?,-4%,15*,20,-14%
O=C(NCCOc1ccccc1)C1CCC(=O)N(CCc2ccc(Cl)cc2)C1 (stereo not drawn),2%,-11%,19*,33,193%
Cn1c(O)c(N=NC(=O)c2ccccc2O)c2ccccc21,-1%,4%,37*,62*,-26%
Cc1ccc(-c2nn(CC(=O)NCc3ccccc3)c3c2cnc2ccc(F)cc23)cc1C,26%,nt,nt,nt,nt
COc1ccc(C2C=C(Nc3ccccc3)C(=O)N2c2ccccc2)cc1OC (stereo not drawn),-3%,25%,38*,66*,14%
O=C(Cn1ccn(-c2ccc(F)cc2)c(=O)c1=O)Nc1ccc(F)cc1,15%,nt,nt,nt,nt
CCSc1ncc(/C=N/Nc2ccc(Cl)cc2)n1C,?,-102%,77*,112*,4%
Cc1cccc(Cn2c(CN3CCC(C(=O)NCCc4ccccc4)CC3)cc3ccccc32)c1,14%,nt,nt,nt,nt
CCC(=O)Nc1ccc(Br)cn1,6%,0%,11,-5,-26%
Nc1nnc(SCCCC(=O)c2ccc(Br)cc2)s1,10%,2%,58*,67*,-18%
COc1cccc(C2=Nn3c(nnc3-c3ccccc3C)SC2)c1,nt,nt,-1,-8,nt
CCOC(=O)c1ccc(NC(=O)c2ccc(CN3C(=O)CCn4nc(C)cc43)cc2)cc1,20%,nt,nt,nt,nt
Cc1cccnc1Nc1nc(-c2ccc(O)cc2O)cs1,2%,-66%,39*,112*,-34%
CCCSc1nc2sc3c(c2c(=O)n1-c1ccc(C)c(Cl)c1)CCN(C(C)=O)C3,10%,nt,nt,nt,nt
COc1ccccc1N1CCN(C(=O)/C=C/c2c(Cl)nc3ccccn23)CC1,-2%,nt,5,-16,29%
Cc1ccc(OCCNC(=O)c2cc(=O)[nH]c3ccccc23)cc1,-6%,-3%,-1,9,-10%
Cc1ccc(NC(=O)CSc2nnc(-c3ccoc3C)n2CCCN(C)C)cc1Cl,-7%,0%,-7,-10,41%
CN(C)S(=O)(=O)c1cccc(C(=O)OCC(=O)Nc2ccc3c(c2)OCCO3)c1,-2%,nt,nt,nt,-30%
Cc1onc(-c2ccccc2)c1C(=O)NC(C)C1CCCO1 (stereo not drawn),6%,?,-5,6,-14%
COC1=C(OC)C(=O)c2ccccc2C1=O,nt,-20%,nt,nt,nt
C=CCn1c(COC)nnc1SCC(=O)c1ccc(F)cc1,-11%,8%,16*,44*,0%
CCOc1ccccc1/C=C(/NC(=O)c1ccccc1)C(=O)NCC(=O)O,-8%,0%,-1,-11,-17%
Cc1[nH]c2c(Br)cccc2c1[C@H]1[C@@H](CC#N)C1(C)C,0%,-40%,42*,63*,-13%
CN1CCSc2ccc(C(=O)Nc3ccc(Cl)cc3)cc21,5%,-2%,37*,59*,-17%
COc1ccc(CNS(=O)(=O)c2cc3c4c(c2)C(C)C(=O)N4CCC3)cc1 (stereo not drawn),2%,13%,-3,-12,-13%
COc1cc(COC(=O)Oc2ccc(CNC(C)=O)cc2OC)c([N+](=O)[O-])cc1OC,2%,nt,nt,nt,184%

# Bioassay records as filed in PubChem.
